From PubChem
LMNA splice mod: modulators of lamin A splicing | HeLa LMNA splicing GFP/RFP minigene ratio, 48 h | hit rate 0.01% among 200,000 | Potency, µM (doses to about 46.1 µM), for the others: at the top dose ratio change, negative = inhibition, most hits filed as inhibitors | AID 1487; active = well fitted inhibition curve with a large enough effect in the signal ratio, with a control signal flat, not every such curve was filed as active; inconclusive = small, poorly fitted or top-dose-only effect, or effect the other way, or a change in a side signal; the % refers to the signal ratio; note: potency is the fitted concentration of half-maximal effect
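Read-out is the ratio of GFP to DsRed2 object intensity, acquired by 488 nm laser-scanning cytometry on HeLa lamin A-EGFP minigene reporter cells. Compound incubation 48 hrs at 37 °C in Opti-MEM with 2% FBS; DMSO 0.5% final.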
12-hLO inh: 12-hLO (ALOX12) enzyme inhibition | purified 12-hLO, xylenol orange hydroperoxide absorbance | Potency, µM (doses to about 57.1 µM), without a hit: at the top dose activity change, negative = inhibition, most hits filed as inhibitors | hit rate 0.12% among 150,000 | P18054; active = well fitted inhibition curve with a large enough effect; inconclusive = small, poorly fitted or top-dose-only effect; note: potency is the fitted concentration of half-maximal effect; nearly all actives have a fitted effect of over 55% in size
Target sequence (P18054 whole entry, looked up): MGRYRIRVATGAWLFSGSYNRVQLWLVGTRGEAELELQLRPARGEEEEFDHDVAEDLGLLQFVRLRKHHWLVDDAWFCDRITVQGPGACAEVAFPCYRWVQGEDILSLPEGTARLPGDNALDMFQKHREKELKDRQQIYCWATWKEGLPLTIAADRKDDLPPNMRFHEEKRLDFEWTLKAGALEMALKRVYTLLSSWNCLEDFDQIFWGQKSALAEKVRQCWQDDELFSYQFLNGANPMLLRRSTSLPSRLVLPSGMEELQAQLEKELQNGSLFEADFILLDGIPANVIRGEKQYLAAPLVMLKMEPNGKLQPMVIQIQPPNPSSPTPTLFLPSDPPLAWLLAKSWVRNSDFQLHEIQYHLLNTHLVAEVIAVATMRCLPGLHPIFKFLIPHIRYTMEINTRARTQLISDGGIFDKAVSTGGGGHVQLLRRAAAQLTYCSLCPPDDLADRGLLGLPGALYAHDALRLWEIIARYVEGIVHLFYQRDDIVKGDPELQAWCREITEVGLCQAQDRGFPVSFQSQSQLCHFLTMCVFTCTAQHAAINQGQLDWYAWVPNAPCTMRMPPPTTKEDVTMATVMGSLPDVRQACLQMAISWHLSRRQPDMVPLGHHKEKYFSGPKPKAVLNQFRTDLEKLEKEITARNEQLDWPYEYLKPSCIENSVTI
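Hydroperoxide output read as Fe(III)-xylenol orange absorbance, 573-to-405 nm ratio, after 30 min reaction with 40 uM arachidonic acid. Enzyme: 150 nM purified human 12hLO, 15 min compound preincubation; 25 mM Hepes pH 7.0, room temperature.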
ALDH1A1 inh: inhibitors of human aldehyde dehydrogenase 1A1; P00352; Purified ALDH1A1, NADH fluorescence, propionaldehyde substrate; Potency, µM (top dose mostly 75.3 µM), without a hit: at the top dose activity, negative = inhibition, actives largely listed as inhibitors; hit rate 7.3% among 220,000; AID 1030;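 note: potency is the fitted concentration of half-maximal effect; plate controls were no enzyme wells and a reference inhibitor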
HPGD block: HPGD (human) dehydrogenase inhibition | P15428 | purified HPGD, NADH fluorescence kinetic, PGE2 substrate | Potency, µM, for inactives: top-dose activity change, negative = inhibition, most hits filed as inhibitors | hit rate 4.3% among 150,000 | AID 894; note: potency is the fitted concentration of half-maximal effect
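20 nM HPGD preincubated 15 min at room temperature with compound in 50 mM Tris-HCl pH 8, 0.01% Tween 20. Started with 1 mM NAD+ and 30 uM prostaglandin E2; NADH fluorescence (360/450 nm) read 5 times over 30-s intervals, last minus first.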
PNC inhibitor: perinucleolar compartment assembly inhibition | PC3M PTB-GFP, PNC prevalence imaging, 16 h; hits give low values | activity change (PNC), negative = inhibition, % at 10 µM | hit rate 3.1% among 140,000;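 active = readout at or below -70, meaning at least 70% loss of cells showing the perinucleolar compartment, a nuclear body marking cancer cells; inconclusive = readout between -30 and a set limit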;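 note: plate controls were DMSO wells for no effect and camptothecin positive control wells for full effect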
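PC3M cells stably expressing PTB-GFP, 750–1000 cells/well, treated 16 h at 37 °C with compound (23 nl of library stock), in duplicate. After paraformaldehyde fixation and Hoechst stain, imaged at 20x; PNC prevalence scored by image analysis.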
Active calls of the source: *; ? = inconclusive; nt = not tested or not shown; [ ] = dose if it differs, or a comment. Only some compounds are listed: those with a hit (about 10% of all), similar ones and a draw of the others. Unless noted, calls come from the whole dose curve; as a rule, active = well fitted inhibition curve with a large enough effect (not every such curve was filed as active); inconclusive = small, poorly fitted or top-dose-only effect, or another doubt; inactive = no such curve, though single readings can be large or run the other way. Unless noted, % is set by controls: 0 for no effect and ±100 for the full control effect.

SMILES	LMNA splice mod	12-hLO inh	ALDH1A1 inh	HPGD block	PNC inhibitor
Nc1nnc(CCS(=O)(=O)c2cc(Cl)ccc2Cl)s1	-2%	0%	25µM*	-20%	?
COc1ccc(-c2oc(NC(=O)CCl)c(C#N)c2-c2ccc(OC)cc2)cc1	?	-3%	2.5µM*	-16%	25
CCOC(=O)c1c(NC(=O)C2CCCO2)sc(C(=O)OC(C)(C)C)c1C (stereo unspecified)	-2%	3%	14µM*	?	16
Cn1c(=O)c2c(nc(C(=N)SCC(=O)O)n2C)n(C)c1=O	nt	-4%[11.4 µM]	-13%[13.5 µM]	-27%	nt
COc1cc(NC(=O)Cc2c(C(=O)O)c(C)cn2C)cc(OC)c1	0%[46 µM]	nt	nt	nt	nt
CCOC(=O)c1c(-c2ccc(C)o2)csc1NC(=O)CSc1nnnn1-c1ccccc1	?	?	1.6µM*	11µM*	6
CCC(=O)Nc1sc(C(=O)OC)c(C)c1C(=O)OC	-5%	-2%	?	22µM*	?
COc1ccc(C)cc1NC(=O)C(NCC1CCCO1)c1ccccc1 (stereo unspecified)	?	0%	18µM*	-1%	-17
CSc1nc2c(c(=O)[nH]1)C(c1ccccc1Cl)CC(=O)N2 (stereo unspecified)	-23%[9.22 µM]	nt	13µM*	nt	nt
CCCCC[C@H](O)/C=C/C=C\CCCCCCCCCC(=O)O	nt	4%	12%	-11%	nt
Cc1ccc(S(=O)(=O)NCCSc2ncccn2)cc1	nt	nt	14%	nt	nt
O=C(COC(=O)/C=C/c1ccc(S(=O)(=O)N2CCc3ccccc32)cc1)NC1CCS(=O)(=O)C1 (stereo unspecified)	-17%[46 µM]	nt	?	nt	nt
O=c1cc(CCl)nc2sc3ccccc3n12	?	nt	4%	nt	nt
Cc1cc2c(cc1S(=O)(=O)Nc1cccc(Cl)c1C)n(C)c(=O)c(=O)n2C	-4%[46 µM]	nt	nt	nt	nt
O=C(c1cc(-c2ccc3c(c2)OCO3)on1)N1CCOCC1	12%	3%	-2%	32µM*	-23
CC(=O)c1cccc(NC(=O)CCNS(=O)(=O)c2cccc3nonc23)c1	6%[9.22 µM]	nt	?	nt	nt
CCc1nnc(NC(=O)c2ccc(S(=O)(=O)N3CCc4ccccc4C3)cc2)s1	-10%	-2%	3%	-13%	-85*
Cc1ccc(/C=C2\CCCC3=C2NC(=S)NC3c2ccc(C)cc2)cc1 (stereo unspecified)	?	?	?	32µM*	-22
COCCCNS(=O)(=O)c1ccc(N2CCCCS2(=O)=O)cc1	15%[46 µM]	nt	nt	nt	nt
CCOC(=O)CN1C(=O)S/C(=C/c2ccc3c(c2)n(C)c(=O)n3C)C1=O	13%	-1%	?	-19%	-1
CC1=C(/C=C/C(C)=C/C=C/C(C)=C\C(=O)O)C(C)(C)CCC1	?	1%	?	-14%	nt
Cc1sc2nc(C3CC3)nc(NCCNS(C)(=O)=O)c2c1C	?	-5%	32µM*	-2%	0
COc1ccc(S(=O)(=O)Cc2ccc(C(=O)N3CCC(C(N)=O)CC3)o2)cc1	-1%	7%	5%	-8%	-85*
CC(C)CNC(=S)NC(=O)c1ccccc1Cl	-5%	-7%	-6%	-8%	-134*
CCOc1cc(CNCc2ccccn2)ccc1OCC(=O)NC1CCCCC1	2%	-2%	-12%	-3%	29
SMILES	LMNA splice mod	12-hLO inh	ALDH1A1 inh	HPGD block	PNC inhibitor
COc1ccc(NC(=O)CCS(=O)(=O)c2cc3c(cc2C)NC(=O)CO3)cc1Cl	-10%[46 µM]	nt	nt	nt	nt
COC(=O)N1CCC2(CCCN(c3ncccn3)C2)CC1	nt	1%	-1%	-13%	nt
O=C(O)c1ccc(NCc2ccncc2)cc1	15%	2%	-10%	-10%	9
CNC(=O)[C@@H]1O[C@@H](n2cnc3c(NCc4ccc(N)cc4)ncnc32)[C@@H](O)[C@H]1O	nt	-2%	nt	nt	nt
CC(=O)NC(Cc1cccc(F)c1)C(=O)NC1CCN(C(=O)c2ccc(C)cc2)CC1 (stereo unspecified)	?	nt	14µM*	nt	nt
Nc1[nH]c(=S)[nH]c(=O)c1N=Nc1c(Br)cc(S(N)(=O)=O)cc1Br	nt	1%[11.4 µM]	-1%[13.5 µM]	-9%	nt
CN1CCN(CCCNN)CC1	nt	0%[11.4 µM]	14%[13.5 µM]	3%	nt
NS(=O)(=O)c1cccc2c1c([N+](=O)[O-])cc1nc(O)c(O)nc12	-10%	-16%	-3%	16µM*	nt
